Measurements reported in PubChem BioAssay.
Calls of active or inactive are those of the source.

How the values were obtained:
[1] = E. coli DRC41 culture turbidity changes, primary screen, E. coli filamentation inducer project, strain DRC41, OD650, 48 h (AID 1152);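 note: E. coli MC1000 strain DRC41 lacking acrAB efflux pump and sulA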; settings: E. coli DRC41 (acrAB sulA), higher = more signal, called active from +8 up or from −8 down
[2] = small-molecule binders of probe aLefty1, primary screen, biochemical, small-molecule microarray, 635/667 nm fluorescence (AID 1153); settings: higher = more signal;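 note: score merges spot fluorescence with signal-to-noise ratio from the scanned slide images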
[3] = PSAC antagonists in infected red cells, primary screen, cell-based, P. falciparum Indochina, OD700, 1 h (AID 1154); settings: P. falciparum Indochina infected RBC osmotic lysis, higher = more signal, called active from +8 up or from −8 down
[4] = PSAC antagonists in infected red cells, primary screen, cell-based, P. falciparum Indochina, OD700, 2 h (AID 1155);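 note: lysis reports solute entry through the parasite surface anion channel PSAC; channel blockers reduce lysis of infected cells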; settings: P. falciparum Indochina infected erythrocytes, osmotic lysis OD700; higher = more signal, called active from +8 up or from −8 down
[5] = osmotic lysis modulators in infected erythrocytes, primary screen, PSAC antagonist project, cell-based, P. falciparum Indochina, OD700, 3 h (AID 1156); settings: higher = more signal, called active from +8 up or from −8 down
[6] = PSAC antagonists in infected red cells, primary screen, cell-based, P. falciparum Indochina, OD700, 18 h (AID 1157); settings: P. falciparum Indochina infected erythrocytes, osmotic lysis OD700, 18 h; higher = more signal, called active from +8 up or from −8 down
[7] = modulators of S6 phosphorylation in cells, primary screen, cell-based, A549, cytoblot, luminescence, serum-stimulated (AID 1158); settings: A549 phospho-S6 cytoblot, 5 h, higher = more signal;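 note: serum-stimulated A549 lung adenocarcinoma cells; signal is phosphorylated S6 detected by cytoblot immunostaining with HRP secondary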
[8] = molecular target: NADPH oxidase 2 (Homo sapiens) (UniProt P04839); assay: NOX2-dependent H2O2 signal modulators, primary screen, NOX inhibitor project, cell-based, HEK293-NOX2, PMA-stimulated, Amplex Red fluorescence (AID 1159); settings: 45 min, higher = more signal, called active from +8 up or from −8 down; note: test concentration not given here
[9] = molecular target: NADPH oxidase 4 (Homo sapiens) (UniProt Q9NPH5); assay: NOX4-dependent H2O2 signal modulators, primary screen, NOX inhibitor project, cell-based, HEK293-NOX4, tetracycline-induced, Amplex Red fluorescence (AID 1160); settings: 45 min, higher = more signal, called active from +8 up or from −8 down
[10] = molecular target: NADPH oxidase 5 (Homo sapiens) (UniProt Q96PH1); assay: NOX5-dependent H2O2 signal modulators, primary screen, NOX inhibitor project, cell-based, HEK293-NOX5, Amplex Red fluorescence (AID 1161); settings: HEK293-NOX5, ionomycin, 45 min, higher = more signal
[11] = A549 cell viability effects, profiling panel, calcein-AM fluorescence, 48 h, basal (AID 1162); settings: higher = more signal; note: test concentration not given here
[12] = adipocyte viability effects, profiling panel, cell-based, 3T3-L1 adipocytes, calcein-AM fluorescence, 48 h, basal (AID 1163); settings: 3T3-L1 adipocytes viability, higher = more signal; note: test concentration not given here
[13] = HepG2 cell viability effects, profiling panel, calcein-AM fluorescence, 48 h, basal (AID 1164); settings: higher = more signal; note: test concentration not given here
[14] = MM1S cell viability effects, profiling panel, calcein-AM fluorescence, 48 h, basal (AID 1165); settings: higher = more signal;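 note: viability of MM1S multiple myeloma cells under basal unstimulated conditions; test concentration not given here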
[15] = basal RPMI8226 viability, no added stimulus, profiling panel, cell-based, calcein-AM fluorescence, 48 h, PK04 Diversity Set (AID 1166); settings: RPMI8226 myeloma viability, higher = more signal;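 note: cells grown under basal conditions without added stimulus; test concentration not given here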
[16] = basal HepG2 mitochondrial membrane potential changes, profiling panel, cell-based, JC-1 fluorescence, 24 h, 100 nL compound (AID 1167); settings: higher = more signal; note: test concentration not given here
[17] = basal 3T3-L1 adipocyte mitochondrial potential changes, profiling panel, cell-based, JC-1 fluorescence, 3T3-L1 adipocytes, 24 h, 100 nL compound (AID 1168); settings: JC-1 mitochondrial fluorescence, higher = more signal, called active from +8 up or from −8 down; note: test concentration not given here
[18] = basal RPMI8226 mitochondrial membrane potential changes, profiling panel, cell-based, JC-1 fluorescence, 24 h, 100 nL compound (AID 1169); settings: RPMI8226 myeloma, JC-1 mitochondrial potential fluorescence, higher = more signal; note: test concentration not given here
[19] = basal MM1S mitochondrial membrane potential changes, profiling panel, cell-based, JC-1 fluorescence, 24 h, 100 nL compound (AID 1170); settings: higher = more signal; note: test concentration not given here
[20] = A549 lung cancer cell viability effects, profiling panel, resazurin fluorescence, 24 h, PK04 Diversity Set (AID 1171); settings: higher = more signal, called active from +8 up or from −8 down; note: test concentration not given here

Chain of NADPH oxidase 5 (Homo sapiens) (Q96PH1 whole entry, looked up): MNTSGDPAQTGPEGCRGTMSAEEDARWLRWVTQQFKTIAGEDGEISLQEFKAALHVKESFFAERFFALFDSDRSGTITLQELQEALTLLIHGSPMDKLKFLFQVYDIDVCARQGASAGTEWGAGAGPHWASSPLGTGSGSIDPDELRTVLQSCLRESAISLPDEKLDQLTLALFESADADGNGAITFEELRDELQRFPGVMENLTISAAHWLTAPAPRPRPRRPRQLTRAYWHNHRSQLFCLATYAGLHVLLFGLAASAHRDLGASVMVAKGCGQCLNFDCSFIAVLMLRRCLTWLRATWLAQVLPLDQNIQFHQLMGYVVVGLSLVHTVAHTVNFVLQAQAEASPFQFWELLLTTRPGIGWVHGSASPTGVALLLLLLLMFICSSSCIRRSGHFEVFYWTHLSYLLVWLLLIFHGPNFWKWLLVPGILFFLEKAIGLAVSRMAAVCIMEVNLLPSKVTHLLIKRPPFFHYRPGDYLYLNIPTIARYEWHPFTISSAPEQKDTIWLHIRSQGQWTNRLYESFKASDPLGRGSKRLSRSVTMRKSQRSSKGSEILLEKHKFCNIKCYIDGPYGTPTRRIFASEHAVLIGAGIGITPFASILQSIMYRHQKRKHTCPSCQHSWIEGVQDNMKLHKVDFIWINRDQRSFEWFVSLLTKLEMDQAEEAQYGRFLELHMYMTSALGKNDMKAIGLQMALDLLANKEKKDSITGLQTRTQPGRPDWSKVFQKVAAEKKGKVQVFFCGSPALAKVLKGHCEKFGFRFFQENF
Chain of NADPH oxidase 2 (Homo sapiens) (P04839 whole entry, looked up): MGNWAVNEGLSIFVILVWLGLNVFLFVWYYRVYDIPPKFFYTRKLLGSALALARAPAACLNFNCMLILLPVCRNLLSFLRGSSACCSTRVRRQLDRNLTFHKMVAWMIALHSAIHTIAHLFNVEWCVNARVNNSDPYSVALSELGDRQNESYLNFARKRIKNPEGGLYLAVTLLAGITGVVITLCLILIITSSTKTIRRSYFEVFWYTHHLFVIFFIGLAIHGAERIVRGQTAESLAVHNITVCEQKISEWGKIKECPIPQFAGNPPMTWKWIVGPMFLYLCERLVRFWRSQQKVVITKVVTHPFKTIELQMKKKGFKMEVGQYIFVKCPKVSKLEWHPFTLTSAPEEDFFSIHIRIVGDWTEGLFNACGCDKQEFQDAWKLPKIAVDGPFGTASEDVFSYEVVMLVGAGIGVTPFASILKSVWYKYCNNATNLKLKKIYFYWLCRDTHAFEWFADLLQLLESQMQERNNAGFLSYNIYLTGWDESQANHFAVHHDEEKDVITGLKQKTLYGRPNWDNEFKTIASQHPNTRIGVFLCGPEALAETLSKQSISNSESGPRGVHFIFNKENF
Chain of NADPH oxidase 4 (Homo sapiens) (Q9NPH5 whole entry, looked up): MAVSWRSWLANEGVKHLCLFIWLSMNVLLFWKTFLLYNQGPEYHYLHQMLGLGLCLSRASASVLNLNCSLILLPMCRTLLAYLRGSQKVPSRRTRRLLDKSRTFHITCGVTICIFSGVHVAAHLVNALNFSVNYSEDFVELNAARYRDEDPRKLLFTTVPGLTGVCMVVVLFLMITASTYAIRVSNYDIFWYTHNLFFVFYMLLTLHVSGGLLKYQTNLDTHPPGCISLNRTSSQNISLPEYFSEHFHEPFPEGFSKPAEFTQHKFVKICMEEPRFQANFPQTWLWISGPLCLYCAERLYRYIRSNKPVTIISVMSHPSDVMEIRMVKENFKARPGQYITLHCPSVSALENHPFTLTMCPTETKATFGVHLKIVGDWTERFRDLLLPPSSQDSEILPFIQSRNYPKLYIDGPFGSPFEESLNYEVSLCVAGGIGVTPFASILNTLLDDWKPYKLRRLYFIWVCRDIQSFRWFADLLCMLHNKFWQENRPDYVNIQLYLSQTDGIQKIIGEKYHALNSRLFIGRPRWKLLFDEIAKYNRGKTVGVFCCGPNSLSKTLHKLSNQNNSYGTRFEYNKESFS

| Structure (SMILES) | z-score [1] | composite z-score [2] | z-score [3] | z-score [4] | z-score [5] | z-score [6] | z-score [7] | z-score [8] | z-score [9] | z-score [10] | z-score [11] | z-score [12] | z-score [13] | z-score [14] | z-score [15] | z-score [16] | z-score [17] | z-score [18] | z-score [19] | z-score [20] |
| --- | --- | --- | --- | --- | --- | --- | --- | --- | --- | --- | --- | --- | --- | --- | --- | --- | --- | --- | --- | --- |
| C[N+](C)(C)CCCCCCNC(=O)[C@@H]1C[C@@H]2C(=O)N[C@@H](Cc3ccccc3)C(=O)N2[C@@H]1c1ccc(O)cc1 | 0.38 (inactive) | 0.286 | 3.42 (inactive) | 0.0655 (inactive) | -0.406 (inactive) | 0.0311 (inactive) | -0.491 | 0.627 (inactive) | 0.203 (inactive) | 0.0921 | -0.428 | -0.482 | 0.223 | 0.337 | -0.0064 | -1.12 | -0.055 (inactive) | -0.862 | -0.401 | 0.47 (inactive) |
| COc1ccc(NC(=O)O[C@H]2[C@H](OC(=O)Nc3ccc4c(c3)OCO4)[C@H](OC(=O)Nc3ccc4c(c3)OCO4)[C@@H](OC)O[C@@H]2CO)cc1 | -0.723 (inactive) | 0.114 | 13.7 (active) | 1.26 (inactive) | 0.99 (inactive) | 0.597 (inactive) | -0.0897 | -1.54 (inactive) | -0.399 (inactive) | -1.64 | -0.798 | 0.568 | -0.54 | -0.714 | -0.983 | -0.0127 | -0.213 (inactive) | -0.685 | -1.19 | -0.339 (inactive) |
| COCCOC(=O)N1C(=O)[C@@]2(c3ccccc31)[C@H](c1ccc(OCCO)cc1)N1[C@H](c3ccccc3)[C@H](c3ccccc3)OC(=O)[C@H]1[C@@H]2C(=O)N1CCN(c2ncccn2)CC1 | 0.118 (inactive) | 0.547 | 22.1 (active) | 6.25 (inactive) | 1.4 (inactive) | 1.56 (inactive) | 0.0018 | 1.19 (inactive) | 0.262 (inactive) | 0.618 | -0.158 | 1.39 | -0.29 | -1.12 | -1.12 | 1.03 | 0.358 (inactive) | 0.1 | -1.1 | 0.345 (inactive) |
| COCCOC(=O)N1C(=O)[C@@]2(c3cc(C#CCCO)ccc31)[C@H](c1ccc(O)cc1)N1[C@H](c3ccccc3)[C@H](c3ccccc3)OC(=O)[C@H]1[C@@H]2C(=O)N1CCc2cc(OC)c(OC)cc2C1 | -0.0188 (inactive) | 0.469 | 1.22 (inactive) | 0.141 (inactive) | 0.203 (inactive) | 0.286 (inactive) | 0.212 | 0.611 (inactive) | 0.522 (inactive) | 1.02 | 1.1 | 0.462 | 1.04 | 0.664 | 0.113 | 0.374 | 0.57 (inactive) | -0.253 | -0.602 | -0.0256 (inactive) |
| COCCOC(=O)N1C(=O)[C@@]2(c3ccccc31)[C@H](C(N)=O)[C@H]1C(=O)O[C@H](c3ccccc3)[C@H](c3ccccc3)N1[C@@H]2c1ccc(OCCO)cc1 | 1.15 (inactive) | 0.196 | 3.76 (inactive) | 0.527 (inactive) | -0.535 (inactive) | 0.436 (inactive) | -0.211 | -0.555 (inactive) | 1.1 (inactive) | 0.00857 | -0.429 | 0.452 | -0.363 | -0.198 | 0.711 | -0.914 | 0.055 (inactive) | -0.112 | -0.523 | 0.574 (inactive) |
| CC[C@H](C)C(=O)O[C@H]1CC[C@]2(C)C3=C(CCC2C1(C)C)[C@]1(C)CC[C@H]([C@H](C)CCCC(C)C)[C@@]1(C)CC3 (stereo not given in full) | 2.16 (inactive) | -0.142 | -0.223 (inactive) | -0.121 (inactive) | -0.589 (inactive) | -0.136 (inactive) | 0.231 | -0.371 (inactive) | -0.0141 (inactive) | -0.162 | 1.18 | 0.265 | 0.469 | 0.223 | -1.06 | 2.01 | -0.959 (inactive) | -0.509 | 0.628 | 0.809 (inactive) |
| CO[C@H]1O[C@H](CO)[C@@H](OC(=O)Nc2ccc(C(F)(F)F)cc2)[C@H](OC(=O)Nc2ccccc2-c2ccccc2)[C@@H]1OC(=O)Nc1ccccc1-c1ccccc1 | 0.0065 (inactive) | 0.534 | 4.11 (inactive) | 1.04 (inactive) | 0.14 (inactive) | 0.817 (inactive) | 0.672 | -0.803 (inactive) | -0.549 (inactive) | -1.23 | -1.34 | -0.029 | -0.745 | -0.413 | -0.909 | -0.58 | 0.688 (inactive) | -0.172 | -0.35 | -1.35 (inactive) |
| CCCCNC(=O)c1ccc(C#C[Si](C)(C)C)c(OC(C)=O)c1 | 0.151 (inactive) | -0.0032 | 12.3 (active) | 1.64 (inactive) | 1.67 (inactive) | 0.672 (inactive) | 0.726 | 1.8 (inactive) | 0.194 (inactive) | 0.0648 | -0.507 | 0.477 | -0.484 | 0.131 | -1.13 | -1.12 | -0.538 (inactive) | -0.215 | -0.601 | -0.389 (inactive) |
